Assay outcomes as filed in PubChem.
Shown is part of a subset that was picked to be rich in hits.
GIRK2 act = activators of human GIRK2 potassium channels; G protein-activated inward rectifier potassium channel 2 (Homo sapiens), P48051; calls only for hits at 25 µM; HEK293-GIRK2 thallium flux, Thallos fluorescence, MPD; 0.05% of 63,000 active; call rule not given here
Target sequence (P48051 whole entry, looked up): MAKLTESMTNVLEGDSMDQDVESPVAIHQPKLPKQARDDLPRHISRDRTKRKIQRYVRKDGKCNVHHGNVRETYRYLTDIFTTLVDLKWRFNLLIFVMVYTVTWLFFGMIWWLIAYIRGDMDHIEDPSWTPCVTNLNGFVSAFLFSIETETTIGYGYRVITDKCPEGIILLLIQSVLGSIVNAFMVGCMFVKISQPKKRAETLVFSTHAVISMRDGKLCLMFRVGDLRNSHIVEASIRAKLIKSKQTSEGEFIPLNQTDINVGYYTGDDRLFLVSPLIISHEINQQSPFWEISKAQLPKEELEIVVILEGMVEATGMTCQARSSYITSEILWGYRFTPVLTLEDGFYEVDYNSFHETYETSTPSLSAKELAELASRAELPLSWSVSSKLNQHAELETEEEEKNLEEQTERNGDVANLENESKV
* = called active by the depositor.

`O=C(Cn1nc2c(Oc3ccccc3)nccn2c1=O)Nc1ccc(Br)cc1` gave GIRK2 act inactive.
Screening COCCn1nnn(-c2ccc(NC(=O)c3ccsc3)cc2)c1=O returned GIRK2 act inactive.
`CC(=O)[C@]12CC/C=C\C(=O)O[C@@H]3C[C@H]4O[C@@H]5C=C(C)CC[C@]5(COC(=O)C5O[C@@]5(CCO1)C2O)[C@]3(C)[C@]41CO1` (some centres undefined) gave GIRK2 act inactive.
Screening COc1coc(C(=O)NCc2ccccc2)cc1=O returned GIRK2 act inactive.
For N#Cc1nc(-c2ccco2)oc1N1CCN(C(=O)c2ccco2)CC1 the results were GIRK2 act inactive.
Screening O=C(Nc1cc2ccccc2oc1=O)c1cnn2c1OCCC2 returned GIRK2 act inactive.
Screening COc1ccc(-c2c(C(F)(F)F)oc3cc(OCC(=O)OC(C)(C)C)ccc3c2=O)cc1 returned GIRK2 act inactive.
Screening COC(=O)N1CCc2ccc(F)cc2C1C(=O)N1CCN(Cc2ccccn2)CC1 (centres undefined) returned GIRK2 act inactive.
`CCCCc1ccc(N2CC(C)Cn3c2nc2c3c(=O)n(CC(N)=O)c(=O)n2C)cc1` (centres undefined) gave GIRK2 act inactive.
`COCCCNC(=O)CSc1nc(-c2ccc(OC)c(OC)c2)[nH]c1-c1ccc(F)cc1` gave GIRK2 act inactive.
`CCOc1ccccc1NC(=O)NCCN1CCC(c2cccs2)CC1` gave GIRK2 act inactive.
COCCCNC(=O)CCc1csc2nc(C)cn12 was read as GIRK2 act inactive.
Screening COC(=O)c1c(S(=O)(=O)N2CCN(c3cccc(Cl)c3)CC2)n[nH]c1C returned GIRK2 act active.
O=C(Cc1c(F)cccc1Cl)Nc1nnc(C2CC(=O)N(c3ccccc3)C2)o1 (centres undefined) was read as GIRK2 act inactive.
Screening CCNC(=O)NCCN1CCN(c2ccccc2F)CC1 returned GIRK2 act inactive.
For O=C(Cn1c(/C=C/c2ccccc2)nc2ccccc21)NC1CC1 the results were GIRK2 act inactive.
For CCOc1ccccc1N1CCN(S(=O)(=O)c2n[nH]c(C)c2C(=O)OC)CC1 the results were GIRK2 act inactive.
Screening COC(=O)c1ccccc1NC(=O)c1nnn(-c2ccccc2)c1-c1ccccn1 returned GIRK2 act inactive.
For Cc1[nH]ncc1CNC(=O)c1nnn(-c2ccccc2Cl)c1-c1ccccn1 the results were GIRK2 act inactive.
COc1cc(/C=C2\SC(=S)N(c3ccc(O)cc3)C2=O)ccc1O was read as GIRK2 act inactive.
O=C(Nc1ccc(F)cc1)c1nnn(-c2ccccc2Cl)c1-c1ccccn1 was read as GIRK2 act inactive.
Screening Cc1cc2oc3c(c(=O)c2cc1C)C(c1ccccc1)N(c1nccs1)C3=O (centres undefined) returned GIRK2 act inactive.
COc1coc(C(=O)Nc2ccc(C)c(Cl)c2)cc1=O was read as GIRK2 act inactive.
`O=C(c1nnn(-c2ccccc2Cl)c1-c1ccccn1)N1CCN(c2ncccn2)CC1` gave GIRK2 act inactive.
CNc1cc(C)nc2c(-c3ccccc3Cl)c(C)nn12 was read as GIRK2 act inactive.
`Cc1cc(NC(=O)C(=O)NCC2CCN(C(C)C)CC2)no1` gave GIRK2 act inactive.
For CC(C)OC(=O)COc1ccc2c(c1)O/C(=C\c1cc(Br)cc3c1OCOC3)C2=O the results were GIRK2 act inactive.
`Cc1cccc(N(Cc2cccc(F)c2)S(=O)(=O)c2cccn3c(C)nnc23)c1` gave GIRK2 act inactive.
CCOc1ccc(-c2nc(SCC(=O)NCCCOC)c(-c3ccccc3)[nH]2)cc1OC was read as GIRK2 act inactive.
For O=C(c1ccc([N+](=O)[O-])cc1)N(CCN1CCOCC1)c1nc2c(F)cc(F)cc2s1 the results were GIRK2 act inactive.
`COC(=O)N1CCC(CNC(=O)Nc2ccc(C(C)(C)C)cc2)CC1` gave GIRK2 act inactive.
For O=C(Nc1cccc(Cl)c1F)c1nnn(-c2ccccc2)c1-c1ccccn1 the results were GIRK2 act active.
Cc1nnc(NC(=O)CN2CCN(Cc3nc(C(C)(C)C)cs3)CC2)s1 was read as GIRK2 act inactive.
CCOC(=O)c1sc2cccc(F)c2c1S(=O)(=O)Nc1cc(C)ccc1C was read as GIRK2 act inactive.
`CCn1c(=O)c2c(nc3n(-c4ccccc4OC)c(-c4ccccc4)cn23)n(C)c1=O` gave GIRK2 act active.
`N#Cc1ccc(Cl)cc1NC(=O)C(=O)NCC(c1cccs1)N1CCOCC1` (centres undefined) gave GIRK2 act inactive.
O=C(Nc1ccc(-c2ccn[nH]2)cc1)c1ccc(-n2cccc2)cc1 was read as GIRK2 act inactive.
For Cc1ccc(NC(=O)Nc2cnc(N3CCN(C)CC3)nc2)c(Cl)c1 the results were GIRK2 act inactive.
For O=C(NCc1ccc(F)c(Cl)c1)c1nnn(-c2ccccc2)c1-c1ccccn1 the results were GIRK2 act inactive.
O=C(NCC(c1cccs1)N1CCOCC1)C(=O)Nc1ccc2c(c1)OCCO2 (centres undefined) was read as GIRK2 act inactive.
`O=C(NCc1ccc(Cl)cc1)Nc1ccc(Cl)c(N2CCCS2(=O)=O)c1` gave GIRK2 act inactive.
COc1ccc(CNC(=O)N2CCN(CC(O)c3ccco3)CC2)cc1 (centres undefined) was read as GIRK2 act inactive.
COc1ccc2c(c1)O/C(=C\C1=Cc3ccccc3OC1C)C2=O (centres undefined) was read as GIRK2 act inactive.
`N#Cc1ccc(Cl)cc1NC(=O)c1cnn2c1OCCC2` gave GIRK2 act inactive.
Screening Cc1noc(C2CN(Cc3ccc(Br)s3)C2)n1 returned GIRK2 act inactive.
For COc1cccc(C2C(=C(O)c3ccc4c(c3)OCCO4)C(=O)C(=O)N2CCN(C)C)c1 (centres undefined) the results were GIRK2 act inactive.
Cc1cc(C)c2c(n1)sc1c(N3CCC(C(=O)NCc4ccc5c(c4)OCO5)CC3)ncnc12 was read as GIRK2 act inactive.
For COc1cc(/C=C2/SC(=S)N(c3ccccc3Cl)C2=O)ccc1O the results were GIRK2 act active.
For COc1ccc(Cl)cc1NC(=O)CCCn1cnc(-c2ccccc2)cc1=O the results were GIRK2 act inactive.
CSc1ccc(N2Cc3cc(Cl)ccc3OCC2=O)cc1 was read as GIRK2 act inactive.
For COc1ccc(-c2cc3c(=O)n(CC(=O)NCc4ccc5c(c4)OCO5)ccn3n2)cc1OC the results were GIRK2 act inactive.
O=C(Nc1cc2ccccc2oc1=O)c1ccc(-n2ccnc2)nn1 was read as GIRK2 act inactive.
`CCOc1ccccc1S(=O)(=O)N1CCN(CC(F)(F)F)CC1` gave GIRK2 act inactive.
`Fc1ccc(-c2n[nH]c(=S)s2)cc1` gave GIRK2 act active.
Screening O=C(c1cccs1)N1CCN(C(=O)C2CC2c2ccc3c(c2)OCO3)CC1 (centres undefined) returned GIRK2 act inactive.
O=C(/C=C/c1ccc2c(c1)OCO2)Nc1nc2c(s1)COCC2 was read as GIRK2 act inactive.
For O=C(CSc1nnnn1-c1ccccc1)N1CCC(c2noc3ccc(F)cc23)CC1 the results were GIRK2 act inactive.
